For 9 compounds, nuclei count, normalised and p53-positive nuclei, normalised results are on record in PubChem BioAssay AID1508601 (ICCB-Longwood Screening Facility, Harvard Medical School, 2020).

Out of some 5,700 compounds screened, about 85 (1%) were called active. Cut-off read from the data, not from the text of the source: active = p53-positive nuclei above about 36% (passing the limit was not always enough); inactive = the rest. The full list was thinned out, with actives kept by preference.

Experiment [1] in a line: nuclear p53 accumulation, HPV+ cells – imaging, p53-positive nuclei imaging, 24 h, 48 h (AID 1508601). The conditions noted are these: 24/48 h.
The target in experiment [2] is Cellular tumor antigen p53 (Homo sapiens) (UniProt P04637). The description is as above. The conditions noted are these: 24/48 h, stronger effect = higher value.
Chain of Cellular tumor antigen p53 (Homo sapiens) (P04637 whole entry, looked up): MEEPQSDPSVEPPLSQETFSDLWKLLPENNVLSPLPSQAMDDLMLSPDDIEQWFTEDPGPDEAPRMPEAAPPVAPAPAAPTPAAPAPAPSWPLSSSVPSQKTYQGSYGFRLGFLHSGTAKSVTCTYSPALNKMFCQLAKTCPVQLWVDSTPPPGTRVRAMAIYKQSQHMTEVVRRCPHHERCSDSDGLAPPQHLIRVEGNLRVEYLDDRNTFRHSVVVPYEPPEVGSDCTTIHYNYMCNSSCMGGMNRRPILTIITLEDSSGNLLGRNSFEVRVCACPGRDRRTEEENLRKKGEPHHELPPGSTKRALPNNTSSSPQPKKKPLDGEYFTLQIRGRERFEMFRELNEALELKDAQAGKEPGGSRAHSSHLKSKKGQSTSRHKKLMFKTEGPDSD
Setting [3] is: measured here: cell number at 24 h, concentration not given here.
Where [4] appears, read: measured here: cell number at 48 h, concentration not given here.
[5] abbreviates: measured here: p53 positive nuclei at 24 h, concentration not given here.
The mark [6] stands for this setting: measured here: cell number at 24 h, Library stock concentration: 10 mM.
[7] abbreviates: measured here: cell number at 48 h, Library stock concentration: 10 mM.
Setting [8] is: Library stock concentration: 10 mM.
[9] abbreviates: measured here: p53 positive nuclei at 24 h, Library stock concentration: 10 mM.
Setting [10] is: measured here: cell number at 24 h, Library stock concentration: 3.33 mM.
Where [11] appears, read: measured here: cell number at 48 h, Library stock concentration: 3.33 mM.
The mark [12] stands for this setting: Library stock concentration: 3.33 mM.
The mark [13] stands for this setting: measured here: p53 positive nuclei at 24 h, Library stock concentration: 3.33 mM.

With `CCCCC[C@H](O)/C=C/[C@H]1[C@H](O)CC(=O)[C@@H]1C/C=C\CCCC(=O)Oc1ccc(NC(C)=O)cc1`, the nuclei count, normalised in experiment [1] (setting [3]) turned out to be 106%; in experiment [1] (setting [4]), 115%. Further, the p53-positive nuclei, normalised is -0.0787% (inactive) in experiment [2] (concentration not given here) and -0.118% in experiment [2] (setting [5]).
On the same counts, the results for `CCCCCCCCCC(=O)CC(=O)N[C@H]1CCOC1=O` are 107%, 108%, 0.0451% (inactive) and -0.0502%.
With `CC1CCNC(=O)c2cc3ccc(C(=O)Nc4nc5ccccc5n4CCCN(C)C)cc3n21` (configuration not stated), the nuclei count, normalised was 112% in experiment [1] (measured here: cell number at 24 h, Library stock concentration: 80 uM); 107% in experiment [1] (measured here: cell number at 24 h, Library stock concentration: 400 uM); 107% in experiment [1] (measured here: cell number at 24 h, Library stock concentration: 2 mM); 106% in experiment [1] (setting [6]); 115% in experiment [1] (measured here: cell number at 48 h, Library stock concentration: 80 uM); 113% in experiment [1] (measured here: cell number at 48 h, Library stock concentration: 400 uM). In addition, the nuclei count, normalised in experiment [1] (measured here: cell number at 48 h, Library stock concentration: 2 mM) stood at 111%; in experiment [1] (setting [7]), 119%. Further, the p53-positive nuclei, normalised was -0.131% (inactive) in experiment [2] (Library stock concentration: 80 uM); -0.0944% (inactive) in experiment [2] (Library stock concentration: 400 uM); 0.0714% (inactive) in experiment [2] (Library stock concentration: 2 mM); -0.134% (inactive) in experiment [2] (setting [8]); -0.0686% in experiment [2] (measured here: p53 positive nuclei at 24 h, Library stock concentration: 80 uM); 0.0741% in experiment [2] (measured here: p53 positive nuclei at 24 h, Library stock concentration: 400 uM). In addition, the p53-positive nuclei, normalised was -0.156% in experiment [2] (measured here: p53 positive nuclei at 24 h, Library stock concentration: 2 mM) and -0.111% in experiment [2] (setting [9]).
As for `Cn1ncc(NC(=O)CCc2cn3ccccc3n2)n1`, the results for the nuclei count, normalised in experiment [1] (setting [3]) and in experiment [1] (setting [4]) were 84.4% and 90.1%, respectively. Also, the p53-positive nuclei, normalised is -0.189% (inactive) in experiment [2] (concentration not given here) and -0.142% in experiment [2] (setting [5]).
For the compound `O=C(O)CCNC(=O)c1ccccc1`, the nuclei count, normalised turned out to be 113% in experiment [1] (setting [10]), 110% in experiment [1] (setting [3]), 105% in experiment [1] (setting [11]) and 110% in experiment [1] (setting [4]). The p53-positive nuclei, normalised in experiment [2] (setting [12]) was 0.0364% (inactive); in experiment [2] (concentration not given here), 0.0211% (inactive); in experiment [2] (setting [13]), -0.327%; in experiment [2] (setting [5]), -0.211%.
Turning to `CN(NC(=O)CC(=O)NN(C)C(=S)c1ccccc1)C(=S)c1ccccc1`, the nuclei count, normalised in experiment [1] (measured here: cell number at 24 h, Library stock concentration: 500 nM) is 98.9%; in experiment [1] (measured here: cell number at 24 h, Library stock concentration: 1.5 uM), 108%; in experiment [1] (measured here: cell number at 24 h, Library stock concentration: 4.6 uM) it was 110%; in experiment [1] (measured here: cell number at 24 h, Library stock concentration: 13.7 uM), 111%; in experiment [1] (measured here: cell number at 24 h, Library stock concentration: 41 uM), 94.3%; in experiment [1] (measured here: cell number at 24 h, Library stock concentration: 123 uM), 64.8%. In addition, the nuclei count, normalised in experiment [1] (measured here: cell number at 24 h, Library stock concentration: 370 uM) came out at 60.9%; in experiment [1] (measured here: cell number at 24 h, Library stock concentration: 1.111 mM), 60.4%; in experiment [1] (setting [10]), 51.3%; in experiment [1] (measured here: cell number at 24 h, Library stock concentration: 3.333 mM), 54.8%; in experiment [1] (setting [6]), 54.4%; in experiment [1] (measured here: cell number at 48 h, Library stock concentration: 500 nM) it was 104%. Further, the nuclei count, normalised in experiment [1] (measured here: cell number at 48 h, Library stock concentration: 1.5 uM) was determined as 107%; in experiment [1] (measured here: cell number at 48 h, Library stock concentration: 4.6 uM) it was 108%; in experiment [1] (measured here: cell number at 48 h, Library stock concentration: 13.7 uM), 110%; in experiment [1] (measured here: cell number at 48 h, Library stock concentration: 41 uM), 100%; in experiment [1] (measured here: cell number at 48 h, Library stock concentration: 123 uM) it was 63.4%; in experiment [1] (measured here: cell number at 48 h, Library stock concentration: 370 uM) it was 55%. Also, the nuclei count, normalised in experiment [1] (measured here: cell number at 48 h, Library stock concentration: 1.111 mM) was 52.6%; in experiment [1] (setting [11]), 44.1%; in experiment [1] (measured here: cell number at 48 h, Library stock concentration: 3.333 mM), 48.4%; in experiment [1] (setting [7]), 43.1%. The p53-positive nuclei, normalised in experiment [2] (Library stock concentration: 500 nM) is 0.0337% (inactive); in experiment [2] (Library stock concentration: 1.5 uM), -0.251% (inactive); in experiment [2] (Library stock concentration: 4.6 uM), 0.0195% (inactive); in experiment [2] (Library stock concentration: 13.7 uM) it was 0.51% (inactive); in experiment [2] (Library stock concentration: 41 uM) it was 5.45% (inactive); in experiment [2] (Library stock concentration: 123 uM), 37% (active). The p53-positive nuclei, normalised in experiment [2] (Library stock concentration: 370 uM) is 48.3% (active); in experiment [2] (Library stock concentration: 1.111 mM), 55.8% (active); in experiment [2] (setting [12]), 56.4% (active); in experiment [2] (Library stock concentration: 3.333 mM) it was 64.9% (active); in experiment [2] (setting [8]), 64.3% (active); in experiment [2] (measured here: p53 positive nuclei at 24 h, Library stock concentration: 500 nM), -0.0555%. Besides, the p53-positive nuclei, normalised was -0.0139% in experiment [2] (measured here: p53 positive nuclei at 24 h, Library stock concentration: 1.5 uM); -0.119% in experiment [2] (measured here: p53 positive nuclei at 24 h, Library stock concentration: 4.6 uM); 1.05% in experiment [2] (measured here: p53 positive nuclei at 24 h, Library stock concentration: 13.7 uM); 14.4% in experiment [2] (measured here: p53 positive nuclei at 24 h, Library stock concentration: 41 uM); 69.4% in experiment [2] (measured here: p53 positive nuclei at 24 h, Library stock concentration: 123 uM); 85.7% in experiment [2] (measured here: p53 positive nuclei at 24 h, Library stock concentration: 370 uM). Also, the p53-positive nuclei, normalised in experiment [2] (measured here: p53 positive nuclei at 24 h, Library stock concentration: 1.111 mM) stood at 93.5%; in experiment [2] (setting [13]), 80.8%; in experiment [2] (measured here: p53 positive nuclei at 24 h, Library stock concentration: 3.333 mM) it was 103%; in experiment [2] (setting [9]), 104%.
For the compound `O=C(O)c1ccccc1`, the nuclei count, normalised in experiment [1] (setting [10]) worked out at 99.7%; in experiment [1] (setting [11]), 99.1%. The p53-positive nuclei, normalised was -0.166% (inactive) in experiment [2] (setting [12]) and -0.28% in experiment [2] (setting [13]).
On to `CCCCCC(=O)/C=C/[C@H]1[C@H](O)CC(=O)[C@@H]1CCCCCCC(=O)O`, for which the nuclei count, normalised in experiment [1] (setting [3]) and in experiment [1] (setting [4]) was 107% each time. The p53-positive nuclei, normalised in experiment [2] (concentration not given here) is -0.0323% (inactive); in experiment [2] (setting [5]), -0.0183%.
As to `CCCCCNC(=O)N1CCC2(CC1)Nc1ccccc1N(CC1CC1)C2=O`, the nuclei count, normalised in experiment [1] (setting [3]) is 105%; in experiment [1] (setting [4]), 110%. For the same compound, the p53-positive nuclei, normalised was -0.23% (inactive) in experiment [2] (concentration not given here) and -0.154% in experiment [2] (setting [5]).
